The supplement of paper PMC9897528
Values without a mark were called inactive.

What follows are molecules tested on Scedosporium aurantiacum CBS 136046 (assay: growth inhibition relative to DMSO control (OD600); higher = more antifungal activity, active = 80 or more). Conditions: 5 µM; 72 h; 37 °C.
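Note: conidia screened in RPMI 1640 medium under 5% CO2, growth read by spectrophotometer, medium with 0.5% DMSO serving as the untreated reference.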

| Structure (SMILES) | growth inhibition [%] |
| --- | --- |
| C[N+]1(C)CCCC(OC(=O)C(O)(c2ccccc2)c2ccccc2)C1 (stereo not drawn) | 34.9 |
| NC1(C(=O)O)CCP(=O)(O)CC1 (stereo not drawn) | 11.9 |
| COc1cc(C(C)(C)CCCC(C)C)cc(OC)c1OC | 13.3 |
| CN1C(=O)C(c2ccccc2)C(=O)N(c2ccccc2)c2cc(C(F)(F)F)ccc21 (stereo not drawn) | 2.84 |
| O=C(NC12CC3CC(CC(C3)C1)C2)c1cc2ccccc2[nH]1 | 1.85 |
| CCN1CCN(Cc2nc3ccc([N+](=O)[O-])cc3c(=O)n2-c2ccccc2F)CC1 | 2.42 |
| CCCCc1ccc(C(=O)O)nc1 | 15.8 |
| Nc1c(C(=O)NCc2ccco2)c2nc3ccccc3nc2n1CCN1CCCCC1 | 36.7 |
| COC(=O)Nc1nc2ccccc2[nH]1 | 1.58 |
| C[C@H]1CC[C@]2(NC1)O[C@H]1C[C@H]3[C@@H]4CC[C@H]5C[C@@H](O)CC[C@]5(C)[C@H]4CC[C@]3(C)[C@H]1[C@@H]2C | 8.88 |
| CC(C)Oc1cccc(NC(=O)c2ccccc2C(F)(F)F)c1 | 6.87 |
| COc1ccccc1CN[C@H]1C2CCN(CC2)[C@H]1C(c1ccccc1)c1ccccc1 | 25.9 |
| C[C@@]1(O)[C@H](O)[C@@H](CO)O[C@H]1n1ccc2c(N)ncnc21 | 3.66 |
